According to PubChem BioAssay (EPA / NIEHS):
Inconclusive results are not listed. The source made the active and inactive calls. The calls were made as follows, unless noted: active = hit-call score of the fitted dose curve at least 0.9, where 1 is the maximum; inactive = score below 0.9.

Experiments:
[1] = APR_HepG2_CellCycleArrest_1hr: Apredica 1-hour HepG2 Assay for Cell Cycle Arrest (AID 2282666); conditions: high-content imaging, actives raise or lower the signal
Procedure, shortened: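 Cell cycle arrest scored from nuclear DNA content (Hoechst 33342) using high-content imaging of fixed HepG2 cells after 1 h treatment across 0.39–200 uM, in duplicate. Gain or loss fitted relative to 0.5% DMSO.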

[2] = APR_HepG2_CellLoss_1hr: Apredica 1-hour HepG2 Assay for Cell Loss (AID 2282668); conditions: high-content imaging;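 also: curves fitted both ways against DMSO so gain or loss of cells counts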
Procedure, shortened: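 Cell number comes from high-content imaging of Hoechst-labelled nuclei in fixed HepG2 cells. Cells were exposed for 1 h to ten concentrations from 0.39 to 200 uM in 0.5% DMSO. Gain or loss was fitted against DMSO controls.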

[3] = APR_HepG2_MicrotubuleCSK_1hr: Apredica 1-hour HepG2 Assay for Microtubule CSK Stabilty (AID 2282669); conditions: HepG2 microtubule cytoskeleton imaging, actives raise or lower the signal
Procedure, shortened: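 Alpha-tubulin immunofluorescence, imaged by automated high-content microscopy with Hoechst nuclear segmentation, measured cytoskeletal change after 1 h dosing of HepG2 at 0.39–200 uM in 0.5% DMSO. Activity fitted in both directions relative to DMSO.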

[4] = APR_HepG2_NuclearSize_1hr: Apredica 1-hour HepG2 Assay for Nuclear Size (AID 2282670); conditions: high-content imaging, actives raise or lower the signal
Procedure, shortened: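 Nuclear size measured by high-content imaging of Hoechst 33342 nuclear stain after formaldehyde fixation; human HepG2 line exposed 1 hr to compounds at 0.39–200 uM in 0.5% DMSO, with bidirectional curve fitting relative to DMSO.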

[5] = APR_HepG2_MitoMembPot_1hr: Apredica 1-hour HepG2 Assay for Mitochondrial Membrane Potential (AID 2282675); conditions: imaging, actives raise or lower the signal
Procedure, shortened: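 Mitochondrial membrane potential read as MitoTracker Red CMXRos intensity by automated imaging of fixed HepG2 cells. Dye at 250 nM for 30 min pre-fixation; compounds 0.39 to 200 uM for 1 hour, duplicate wells, 0.5% DMSO.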

[6] = APR_HepG2_p53Act_1hr: Apredica 1-hour HepG2 Assay for p53 Activation (AID 2282671); conditions: high-content imaging, actives raise or lower the signal
Procedure, shortened: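 After 1 h exposure (0.39–200 uM, 0.5% DMSO final, duplicates), fixed HepG2 cells were labelled with anti-p53 antibody plus Hoechst nuclear stain. Fluorescence quantified by automated 20x imaging; changes fitted in both directions against DMSO.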

[7] = ACEA_ER_80hr: ACEA Biosciences xCELLigence Real-Time Cell Analysis on Estrogen Receptor Agonism for Proliferation (AID 2282667; active = hit-call score of the fitted dose curve at least 0.9, where 1 is the maximum); conditions: T47D proliferation, impedance (xCELLigence), 80 h
Procedure, shortened: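 T-47D cells monitored by electrical impedance (xCELLigence) with compound present throughout; 80 h timepoint, positive-direction fitting versus DMSO. Eight-point 1:4 dilutions from 100 uM final, duplicate plates.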

[8] = APR_HepG2_MitoMass_1hr: Apredica 1-hour HepG2 Assay for Mitochondrial Mass (AID 2282674); conditions: high-content imaging, actives raise or lower the signal
Procedure, shortened: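 Mitochondrial mass is taken from MitoTracker Red CMXRos (250 nM, 30 min, pre-fixation) fluorescence imaged at 20x in HepG2 cells. Exposure lasted 1 hr across ten concentrations, 0.39 to 200 uM, 0.5% DMSO; DMSO baseline, bidirectional fitting.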

[9] = APR_HepG2_MitoticArrest_1hr: Apredica 1-hour HepG2 Assay for Mitotic Arrest (AID 2282672); conditions: high-content imaging, actives raise or lower the signal
Procedure, shortened: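 Ten-point concentration series (0.39 to 200 uM, duplicates, 0.5% v/v DMSO) applied to human HepG2 liver cells for 1 hr. High-content imaging of phospho-histone H3 and Hoechst-stained nuclei after fixation and permeabilization; DMSO-normalised bidirectional fit.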

[10] = APR_HepG2_P-H2AX_1hr: Apredica 1-hour HepG2 Assay for H2AX Phosphorylation (AID 2282673); conditions: high-content imaging, actives raise or lower the signal
Procedure, shortened: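 Phospho-H2A.x immunofluorescence (1:200, FITC secondary) plus Hoechst nuclear stain, quantified by high-content imaging in HepG2 after 1 hr compound exposure. Ten concentrations, 0.39 to 200 uM, in duplicate with 0.5% DMSO; fit both directions against DMSO.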

Measured: AC50

CCOCN(C(=O)CCl)c1c(C)cccc1CC
inactive: [1] | [2] | [3] | [4] | [5]

CCN(CC)C(=O)SCc1ccc(Cl)cc1
inactive: [1] | [2] | [3] | [4] | [6] | [5]

O=C(NC(=O)c1c(F)cccc1F)Nc1ccc(OC(F)(F)C(F)OC(F)(F)F)c(Cl)c1 (centres undefined)
inactive: [7] | [2] | [3] | [4] | [8] | [5]

Oc1cc(Cl)ccc1Oc1ccc(Cl)cc1Cl
inactive: [3] | [9] | [5]
active: [1] 118 µM | [2] 114 µM | [4] 158 µM

COC(=O)c1ccccc1S(=O)(=O)NC(=O)N(C)c1nc(C)nc(OC)n1
not listed: [6] | [7] | [8]
inactive: all other assays above

CNC(=O)CSP(=S)(OC)OC
inactive: [1] | [7] | [2] | [3] | [4] | [5]

O=[N+]([O-])c1c(Cl)c(Cl)c(Cl)c(Cl)c1Cl
not listed: [6] | [7] | [10]
inactive: all other assays above

C#CCN1C(=O)COc2cc(F)c(N3C(=O)C4=C(CCCC4)C3=O)cc21
inactive: [7] | [2] | [3] | [4] | [5]

CCCN(CCOc1c(Cl)cc(Cl)cc1Cl)C(=O)n1ccnc1
inactive: [2] | [3] | [4] | [9] | [5]

COc1cc(OC)nc(NC(=O)NS(=O)(=O)c2cc(NC=O)ccc2C(=O)N(C)C)n1
inactive: [1] | [2] | [3] | [4] | [8] | [5]

N#CN
inactive: [7] | [2] | [3] | [4] | [5]

COC(=O)c1ccccc1CS(=O)(=O)NC(=O)Nc1nc(OC)cc(OC)n1
inactive: [1] | [2] | [3] | [4] | [10] | [5]

O=C(Nc1ccccc1)Nc1cnns1
inactive: [2] | [3] | [4] | [9] | [8]
active: [5] 76.2 µM

CCCN(CCC)c1c([N+](=O)[O-])cc(C(F)(F)F)cc1[N+](=O)[O-]
inactive: [7] | [2] | [3] | [4] | [5]

O=[N+]([O-])/N=C1\NCCN1Cc1ccc(Cl)nc1
inactive: [7] | [2] | [3] | [4] | [5]

O=C(O)COc1ccc(Cl)cc1Cl
inactive: [1] | [2] | [3] | [4] | [5]

COP(=O)(OC)OC=C(Cl)Cl
not listed: [1] | [6] | [9]
inactive: all other assays above

Cc1[nH]c(=O)n(C(C)(C)C)c(=O)c1Cl
inactive: [7] | [2] | [3] | [4] | [10] | [5]

CNC(=O)/C=C(\C)OP(=O)(OC)OC
not listed: [6] | [8] | [9]
inactive: all other assays above

CC1(C)C(C=C(Cl)Cl)C1C(=O)OC(C#N)c1ccc(F)c(Oc2ccccc2)c1 (centres undefined)
inactive: [1] | [2] | [3] | [4] | [9] | [5]

CC(C)OC(=O)Nc1cccc(Cl)c1
inactive: [2] | [3] | [4] | [9] | [10] | [5]

COc1nn(CSP(=S)(OC)OC)c(=O)s1
inactive: [1] | [2] | [3] | [4] | [5]

CCOC1Oc2ccc(OS(C)(=O)=O)cc2C1(C)C (centres undefined)
inactive: [7] | [2] | [3] | [4] | [5]

OCCOc1ccccc1
inactive: [1] | [2] | [3] | [4] | [10] | [5]

Clc1ccccc1-c1nnc(-c2ccccc2Cl)nn1
inactive: [7] | [2] | [3] | [4] | [5]

CCC(C)Nc1c([N+](=O)[O-])cc(C(C)(C)C)cc1[N+](=O)[O-] (centres undefined)
inactive: [7] | [2] | [3] | [4] | [5]
